# Data as given in PubChem BioAssay.
# Several values for one entry are separate records, joined by “and”; a condition that tells them apart may be missing. Identical values can stand only once. Records with an inconclusive call do not appear. Activity calls are given as the source filed them. Unless noted, no stated cut-off is given here; in the data, active means parasite load remaining mostly below about 12% (no sharp cut-off); inactive means mostly above about 10%.
# What was measured:
# [1] = compounds altering viability of human ES cells (AID 493140; call rule not given here;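 further: cells exposed to compounds for four days before counting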); conditions: human embryonic stem cell survival screen; stronger effect = higher value
# [2] = P. berghei load reduction in hepatocytes – cell-based, HepG2, luciferase luminescence, HepG2 viability, primary screen (AID 624349);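 further: 100% = mean of DMSO negative control wells on the same plate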; conditions: P. berghei liver stage in HepG2, luciferase luminescence, concentration not given here; parasite load remaining: stronger effect = lower value; viability: measured here: HepG2 viability without parasites
# [3] = viability loss with induced miR-34 in A549 – imaging, A549 dox-inducible miR-34, nuclei and caspase counts, primary screen (AID 1347080;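 active means compounds whose cell count with miR-34 switched on is under 0.7 times the count with it off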); conditions: A549 miR-34 inducible, Hoechst nuclei count, 48 h
# [4] = chitosan synthesis blockers in C. neoformans – flow cytometry, Cibacron Brilliant Red staining (AID 1347148; call rule not given here;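 further: compound exposure lasted three days at 37 degrees C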); conditions: Cryptococcus neoformans chitosan, stronger effect = lower value; at 10 µM unless noted
# [5] = biological target: ATP-dependent translocase ABCB1 (Homo sapiens) (UniProt P08183); experiment: P-glycoprotein substrate transport blockade – cell-based (AID 377; in the data active means fluorescence slope change above about 50%); conditions: MDR1-expressing cells, fluorescent substrate accumulation slope; stronger effect = higher value; concentration not given here
# [6] = MELAS cybrid and Rieske KO viability enhancers – cell-based, MELAS cybrids, Rieske KO mouse fibroblasts, CellTiter-Glo, primary screen (AID 1508586;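 active means mean z-score across replicates of 1.96 or higher in either the MELAS or the Rieske mutant cell line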;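 further: z relative to plate mean and SD of compound and empty wells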); conditions: low glucose
# [7] = biological target: NAD(+) hydrolase SARM1 (Homo sapiens) (UniProt Q6SZW1); experiment: blocking NAD cleavage by SARM1 SAM-TIR – cell lysate, NAD-Glo luminescence (AID 1508614;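 active means compound whose remaining NAD level is above about 45 nM, limit read from the data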); conditions: SAM-TIR HEK293T lysate NADase, at 1 µM, stronger effect = higher value
# [8] = biological target: Mitogen-activated protein kinase 7 (Homo sapiens) (UniProt Q13164); experiment: Gal4-ERK5 driven luciferase induction – cell-based, HTS, primary screen (AID 1508626;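 active means luciferase signal above three times the same-plate solvent-only control wells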;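 further: luciferase driven by Gal4-ERK5 fusion binding five Gal4 sites before minimal TATA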); conditions: HeLa Gal4-ERK5 transactivation, 18 h, at 5 µM, stronger effect = higher value
# [9] = stronger effect = lower value, cell number ratio, induced over uninduced
# [10] = measured here: relative caspase fold change +Dox/-Dox
# [11] = measured here: total cells with miR-34 induction, stronger effect = lower value
# [12] = measured here: total cells without miR-34 induction
# [13] = MELAS cybrid survival, CellTiter-Glo 48 h, stronger effect = higher value
# [14] = Rieske KO mouse fibroblast survival, CellTiter-Glo 72 h
# Sequence of Mitogen-activated protein kinase 7 (Homo sapiens) (Q13164 whole entry, looked up, the tested form may be a part): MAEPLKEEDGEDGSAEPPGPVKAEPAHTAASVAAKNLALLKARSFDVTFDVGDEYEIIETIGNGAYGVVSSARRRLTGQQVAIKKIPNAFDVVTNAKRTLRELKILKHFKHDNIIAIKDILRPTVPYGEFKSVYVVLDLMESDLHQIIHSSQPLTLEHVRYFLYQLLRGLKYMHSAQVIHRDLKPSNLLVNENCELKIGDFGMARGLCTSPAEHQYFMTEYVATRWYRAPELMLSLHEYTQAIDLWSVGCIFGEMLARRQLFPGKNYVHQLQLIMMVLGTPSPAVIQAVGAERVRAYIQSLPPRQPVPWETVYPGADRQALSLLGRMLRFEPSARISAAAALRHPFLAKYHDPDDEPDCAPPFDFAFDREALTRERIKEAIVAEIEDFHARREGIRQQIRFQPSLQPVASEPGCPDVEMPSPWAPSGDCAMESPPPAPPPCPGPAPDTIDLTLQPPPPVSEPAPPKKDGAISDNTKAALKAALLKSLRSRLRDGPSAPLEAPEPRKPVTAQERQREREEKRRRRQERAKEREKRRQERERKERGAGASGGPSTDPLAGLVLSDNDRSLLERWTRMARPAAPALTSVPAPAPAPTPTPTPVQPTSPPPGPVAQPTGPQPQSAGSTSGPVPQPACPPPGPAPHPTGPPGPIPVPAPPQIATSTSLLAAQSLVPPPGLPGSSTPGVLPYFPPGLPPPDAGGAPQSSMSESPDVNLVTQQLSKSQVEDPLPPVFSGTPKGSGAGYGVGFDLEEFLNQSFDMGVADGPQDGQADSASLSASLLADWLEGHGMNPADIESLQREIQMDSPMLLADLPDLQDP
# Sequence of ATP-dependent translocase ABCB1 (Homo sapiens) (P08183 whole entry, looked up): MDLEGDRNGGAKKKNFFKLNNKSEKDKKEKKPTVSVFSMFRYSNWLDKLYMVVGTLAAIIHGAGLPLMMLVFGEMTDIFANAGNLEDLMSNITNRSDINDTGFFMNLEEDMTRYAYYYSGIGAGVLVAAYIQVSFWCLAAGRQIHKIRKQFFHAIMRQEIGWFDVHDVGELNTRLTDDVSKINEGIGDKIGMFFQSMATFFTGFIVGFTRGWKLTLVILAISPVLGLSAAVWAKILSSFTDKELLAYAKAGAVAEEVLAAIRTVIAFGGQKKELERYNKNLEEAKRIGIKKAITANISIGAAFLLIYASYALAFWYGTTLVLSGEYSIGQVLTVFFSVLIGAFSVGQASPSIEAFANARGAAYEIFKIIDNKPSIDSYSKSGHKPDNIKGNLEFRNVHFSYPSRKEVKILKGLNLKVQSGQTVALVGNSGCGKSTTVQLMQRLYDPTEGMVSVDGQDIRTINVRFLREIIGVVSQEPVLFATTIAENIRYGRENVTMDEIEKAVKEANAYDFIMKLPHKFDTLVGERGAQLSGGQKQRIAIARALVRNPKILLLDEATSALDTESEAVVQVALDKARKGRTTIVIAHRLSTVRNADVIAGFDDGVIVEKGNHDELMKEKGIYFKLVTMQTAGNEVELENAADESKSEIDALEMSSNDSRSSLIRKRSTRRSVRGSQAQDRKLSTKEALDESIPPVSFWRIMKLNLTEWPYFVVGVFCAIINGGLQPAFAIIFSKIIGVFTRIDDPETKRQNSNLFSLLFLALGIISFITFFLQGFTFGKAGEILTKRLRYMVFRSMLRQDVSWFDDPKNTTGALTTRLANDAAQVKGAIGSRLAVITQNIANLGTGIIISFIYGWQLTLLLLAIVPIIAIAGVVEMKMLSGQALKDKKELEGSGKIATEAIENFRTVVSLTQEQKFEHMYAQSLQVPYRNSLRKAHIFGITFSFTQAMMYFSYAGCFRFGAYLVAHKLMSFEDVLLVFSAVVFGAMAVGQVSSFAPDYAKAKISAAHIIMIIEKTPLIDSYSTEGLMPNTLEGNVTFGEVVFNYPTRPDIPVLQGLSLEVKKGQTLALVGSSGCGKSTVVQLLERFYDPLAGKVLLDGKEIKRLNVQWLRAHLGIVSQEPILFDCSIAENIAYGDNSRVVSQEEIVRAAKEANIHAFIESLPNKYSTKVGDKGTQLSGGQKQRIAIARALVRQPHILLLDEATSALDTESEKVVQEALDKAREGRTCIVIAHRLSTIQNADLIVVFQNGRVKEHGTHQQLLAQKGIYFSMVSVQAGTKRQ
# Sequence of NAD(+) hydrolase SARM1 (Homo sapiens) (Q6SZW1 whole entry, looked up, the tested form may be a part): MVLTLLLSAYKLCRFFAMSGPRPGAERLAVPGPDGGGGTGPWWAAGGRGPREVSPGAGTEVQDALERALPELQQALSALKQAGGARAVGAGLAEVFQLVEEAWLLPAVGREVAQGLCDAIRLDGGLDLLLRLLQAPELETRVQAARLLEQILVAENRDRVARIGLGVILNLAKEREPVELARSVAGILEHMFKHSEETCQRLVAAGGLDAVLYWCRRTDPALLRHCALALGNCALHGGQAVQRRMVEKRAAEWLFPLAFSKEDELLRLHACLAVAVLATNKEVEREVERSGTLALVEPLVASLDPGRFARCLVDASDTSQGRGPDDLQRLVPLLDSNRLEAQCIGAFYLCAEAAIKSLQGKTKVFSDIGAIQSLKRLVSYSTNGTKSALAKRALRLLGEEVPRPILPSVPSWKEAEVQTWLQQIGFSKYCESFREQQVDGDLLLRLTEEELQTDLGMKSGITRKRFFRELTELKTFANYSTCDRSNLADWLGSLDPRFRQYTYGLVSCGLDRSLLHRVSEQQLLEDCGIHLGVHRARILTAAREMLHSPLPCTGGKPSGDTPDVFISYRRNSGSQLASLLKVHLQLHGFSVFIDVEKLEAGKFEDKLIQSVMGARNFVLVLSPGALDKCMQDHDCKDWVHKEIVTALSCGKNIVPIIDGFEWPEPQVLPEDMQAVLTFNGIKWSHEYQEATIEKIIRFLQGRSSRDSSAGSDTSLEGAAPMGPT
compound,measurement,setting,value
CN1C2CCCC1CC(=O)C2,survival,[1],10.2 (inactive)
same,parasite load remaining,[2],169% (inactive) and 77.1% (inactive)
same,viability,[2],110% and 77.5%
same,fold change,[3]; [9],0.891 (inactive)
same,fold change,[3]; [10],1.28
same,cell count,[3]; [11],9180
same,cell count,[3]; [12],10300
C/C1=C/C(=O)O[C@H]2C[C@H](CC[C@@H](C)/C=C\CC1)O[C@](O)([C@H]1CSC(=O)N1)C2,fold fluorescence,[4],6.99 [at 126.4 µM] (inactive)
O=c1ccc2cc(OC3O[C@H](CO)[C@@H](O)[C@H](O)[C@H]3O)c(O)cc2o1 (stereo partly specified),parasite load remaining,[2],70.5% (inactive)
same,viability,[2],96.1%
same,fold change,[3]; [9],0.976 (inactive)
same,fold change,[3]; [10],0.932
same,cell count,[3]; [11],9360
same,cell count,[3]; [12],9590
CC[C@H]1C2C[C@H]3[C@@H]4N(C)c5ccccc5C45C[C@H](C2[C@H]5O)N3[C@@H]1O (stereo partly specified),parasite load remaining,[2],126% (inactive)
same,viability,[2],98.7%
same,fold change,[3]; [9],0.84 (inactive)
same,fold change,[3]; [10],1.31
same,cell count,[3]; [11],8780
same,cell count,[3]; [12],10400
C[C@H]1O[C@@H](OC2CC[C@]3(C=O)[C@H]4CC[C@]5(C)[C@@H](C6=CC(=O)OC6)CC[C@]5(O)[C@@H]4CC[C@]3(O)C2)C[C@H](O)[C@@H]1O (stereo partly specified),parasite load remaining,[2],0.83% (inactive)
same,viability,[2],69.5%
same,fold change,[3]; [9],0.718 (inactive)
same,fold change,[3]; [10],1.73
same,cell count,[3]; [11],1040
same,cell count,[3]; [12],1440
CN(C)[C@@H]1C(=O)C(C(N)=O)=C(O)[C@@]2(O)C(=O)C3=C(O)c4c(O)ccc(Cl)c4[C@@](C)(O)C3C[C@@H]12 (stereo partly specified),parasite load remaining,[2],51% (inactive)
same,viability,[2],46.7%
same,fold change,[3]; [9],0.828 (inactive)
same,fold change,[3]; [10],1.43
same,cell count,[3]; [11],7670
same,cell count,[3]; [12],9260
CC(=O)O[C@H]1C[C@H](O[C@H]2[C@@H](O)C[C@H](O[C@H]3[C@@H](O)C[C@H](O[C@H]4CC[C@@]5(C)[C@H](CC[C@]6(C)[C@]5(C)C[C@@H](O)[C@]5(C)[C@@H](C7=CC(=O)OC7)CC[C@@]56O)C4)O[C@@H]3C)O[C@@H]2C)O[C@H](C)[C@H]1O[C@@H]1O[C@H](CO)[C@@H](O)[C@H](O)[C@H]1O,parasite load remaining,[2],0.31% (inactive)
same,viability,[2],66.6%
same,fold change,[3]; [9],0.992 (inactive)
same,fold change,[3]; [10],1.14
same,cell count,[3]; [11],808
same,cell count,[3]; [12],815
C=C1[C@@H]2CC[C@H]3[C@]4(C)C[C@H](O[C@H]5O[C@H](CO)[C@@H](OS(=O)(=O)O)[C@H](OS(=O)(=O)O)[C@H]5OC(=O)CC(C)C)C[C@@H](C(=O)O)[C@H]4CC[C@]3(C2)[C@H]1O,parasite load remaining,[2],72.2% (inactive)
same,viability,[2],97.4%
same,fold change,[3]; [9],0.879 (inactive)
same,fold change,[3]; [10],0.935
same,cell count,[3]; [11],8890
same,cell count,[3]; [12],10100
CC[C@H](C)[C@H]1O[C@]2(C=C[C@@H]1C)C[C@@H]1C[C@@H](C/C=C(\C)C(O[C@H]3C[C@H](OC)C(O[C@H]4C[C@H](OC)[C@@H](O)[C@H](C)O4)[C@H](C)O3)[C@@H](C)/C=C/C=C3\CO[C@@H]4[C@H](O)C(C)=C[C@@H](C(=O)O1)[C@]34O)O2 (stereo partly specified),fluorescence slope change,[5],61.5% (active)
same,z-score,[6]; [13],-1.19 (inactive)
same,z-score,[6]; [14],1.52
CC(=O)O[C@H]1C[C@H](O[C@H]2[C@@H](O)C[C@H](O[C@H]3[C@@H](O)C[C@H](O[C@H]4CC[C@@]5(C)[C@H](CC[C@@H]6[C@@H]5C[C@@H](O)[C@]5(C)[C@@H](C7=CC(=O)OC7)CC[C@]65O)C4)O[C@@H]3C)O[C@@H]2C)O[C@H](C)[C@H]1O[C@@H]1O[C@H](CO)[C@@H](O)[C@H](O)[C@H]1O,z-score,[6]; [13],2.15 (active)
same,z-score,[6]; [14],0.322
same,remaining NAD,[7],10 nM (inactive)
same,luciferase signal,[8],44 AU (inactive)
